Bioassay records deposited in PubChem by several laboratories.
A selection: hits, their analogues and other compounds. The true share with any hit is near 3.8%.
M18AAP inhibitor = blocks P. falciparum M18 aspartyl aminopeptidase; 290,000 tested, 1.2% active; recombinant PfM18AAP, H-Glu-NHMec fluorogenic cleavage; inhibition, % at 7.35 µM; AID 1822;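 active = inhibition above the campaign mean inhibition over all tested compounds plus 3 SD, cut at about 28% in these data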;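 note: 0% = plate median of test compound wells and 100% = 2 mM ZnCl2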
PAFAH2 FP inh = PAFAH2 (human) inhibition | Q99487 | recombinant PAFAH2, FP-rhodamine activity probe, fluorescence polarization | inhibition, % at 3.39 µM | 340,000 tested, 0.99% active;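 active = inhibition above the mean over all tested compounds plus 3 SD, cut at about 30% in these data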;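 note: inhibitors block probe labeling of enzyme so polarization drops; 0% = enzyme with DMSO and 100% = wells lacking PAFAH2 protein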
PAFAH1B2 FP inh = blocks human PAF acetylhydrolase 1b catalytic subunit 2; recombinant PAFAH1B2, FP-rhodamine activity probe, fluorescence polarization; inhibition, % at 3.39 µM; 340,000 tested, 1.2% active;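 active = inhibition above the mean of all tested compounds plus 3 SD, cut at about 24% in these data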;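 note: 0% = enzyme with DMSO and 100% = wells lacking PAFAH1B2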
Target sequence (P68402 whole entry, looked up): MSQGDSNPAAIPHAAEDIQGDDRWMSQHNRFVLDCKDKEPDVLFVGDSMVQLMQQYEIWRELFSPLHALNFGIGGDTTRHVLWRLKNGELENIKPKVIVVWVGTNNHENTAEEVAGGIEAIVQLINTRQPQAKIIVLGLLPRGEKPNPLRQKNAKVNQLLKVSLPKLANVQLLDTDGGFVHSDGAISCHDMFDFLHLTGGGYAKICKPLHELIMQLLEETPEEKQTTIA
pPAFAH inh = inhibitors of human plasma PAF acetylhydrolase (pPAFAH); recombinant pPAFAH, FP-rhodamine probe fluorescence polarization; inhibition, % at 3.39 µM; 330,000 tested, 1.5% active;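 active = inhibition above the mean inhibition across the screen plus 3 SD, cut at about 25% in these data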;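 note: inhibitors block binding of the rhodamine activity-based probe so polarization drops; 0% = enzyme with DMSO and 100% = wells lacking pPAFAH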
PAFAH1B3 FP inh = blocks human PAF acetylhydrolase 1B catalytic subunit 3; Q15102; recombinant PAFAH1B3, FP-rhodamine probe, fluorescence polarization; inhibition, % at 3.39 µM; 340,000 tested, 0.28% active;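 active = inhibition above the screen-wide average of all tested compounds plus 3 SD, cut at about 25% in these data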;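 note: 0% = enzyme with DMSO only and 100% = wells lacking PAFAH1B3 protein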
Target sequence (Q15102 whole entry, looked up): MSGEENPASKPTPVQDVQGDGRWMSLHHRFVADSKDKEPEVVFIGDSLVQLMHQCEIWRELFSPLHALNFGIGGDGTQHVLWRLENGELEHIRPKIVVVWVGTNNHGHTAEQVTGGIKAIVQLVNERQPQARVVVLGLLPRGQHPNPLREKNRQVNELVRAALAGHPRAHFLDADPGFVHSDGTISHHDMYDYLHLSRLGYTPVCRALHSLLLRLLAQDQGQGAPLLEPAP
DSG3 Ab inh = inhibitors of pemphigus antibody binding to human desmoglein-3. P32926. DSG3-coupled beads, scFv-anti-DSG3-GFP binding, flow cytometry; stronger effect = lower value. binding (percent of control), % at 10 µM. 310,000 tested, 0.48% active;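 active = binding more than 3 SD below its plate's average and above zero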;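 note: hits lower antibody fragment binding to DSG3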
Numbers without * were called inactive.

How did O=c1c2ccccc2sn1-c1nccs1 do in these assays?
M18AAP inhibitor: -1; DSG3 Ab inh: 28*

What do the screens show for `CCOC(=O)c1sc(=NC(=O)c2ccccc2Br)n(C)c1C`?
M18AAP inhibitor: 3; PAFAH2 FP inh: 10; PAFAH1B2 FP inh: 0; pPAFAH inh: 2; PAFAH1B3 FP inh: 7; DSG3 Ab inh: 68*

How did O=C(NCc1nnnn1-c1ccc(Cl)cc1)C(=O)c1c[nH]c2ccccc12 do in these assays?
DSG3 Ab inh: 98

Results for O=C(NNc1ccccc1[N+](=O)[O-])Nc1ccccc1 ?
M18AAP inhibitor: 11; PAFAH2 FP inh: 1; PAFAH1B2 FP inh: 6; pPAFAH inh: 7; PAFAH1B3 FP inh: 10; DSG3 Ab inh: 97

How did COC(=O)C1(C(C[N+](=O)[O-])c2ccc(C)cc2)C(=O)NCC1c1ccco1 (stereo unspecified) do in these assays?
M18AAP inhibitor: -13; pPAFAH inh: 2; DSG3 Ab inh: 113

Results for Cc1cc(N)ccc1N1CCCC1 ?
M18AAP inhibitor: 19; PAFAH2 FP inh: 16; PAFAH1B2 FP inh: 8; pPAFAH inh: 26*; PAFAH1B3 FP inh: 9; DSG3 Ab inh: 72

How did CC(C)(C)C(=O)NC1(C(F)(F)F)NC(=O)N(c2ccc(F)cc2)C1=O (stereo unspecified) do in these assays?
M18AAP inhibitor: -3; PAFAH2 FP inh: 0; PAFAH1B2 FP inh: 4; pPAFAH inh: 2; PAFAH1B3 FP inh: 9; DSG3 Ab inh: 101

How did Cc1ccc(S(=O)(=O)N=N/C=C2\C=CC=CN2O)cc1 do in these assays?
DSG3 Ab inh: 107

What do the screens show for `CCc1ccc2[nH]c(=O)c(C3C(C#N)=C(N)Oc4c3ccc3cccnc43)cc2c1` (stereo unspecified)?
M18AAP inhibitor: 15; PAFAH2 FP inh: 5; PAFAH1B2 FP inh: 4; pPAFAH inh: 43*; PAFAH1B3 FP inh: 14; DSG3 Ab inh: 94

Results for O=C1CSC(c2cccc([N+](=O)[O-])c2)N1c1c(F)cccc1F (stereo unspecified) ?
M18AAP inhibitor: -2; PAFAH2 FP inh: -1; PAFAH1B2 FP inh: 2; pPAFAH inh: -4; PAFAH1B3 FP inh: -1; DSG3 Ab inh: 107

Results for O=C1CC(c2ccc(S(=O)(=O)NCc3ccccc3)cc2)CN1 (stereo unspecified) ?
M18AAP inhibitor: -7; PAFAH2 FP inh: -4; PAFAH1B2 FP inh: 3; pPAFAH inh: -4; PAFAH1B3 FP inh: -3; DSG3 Ab inh: 109

Results for CCNC(=O)c1sc(=S)n(CC)c1N ?
M18AAP inhibitor: -15; PAFAH2 FP inh: -9; PAFAH1B2 FP inh: 1; pPAFAH inh: -1; PAFAH1B3 FP inh: 2; DSG3 Ab inh: 111

What do the screens show for `Cc1ccc(C(=O)N/N=C/c2cn(Cc3ccccc3)c3ccccc23)cn1`?
M18AAP inhibitor: 0; PAFAH2 FP inh: 1; PAFAH1B2 FP inh: 8; pPAFAH inh: 6; PAFAH1B3 FP inh: 11; DSG3 Ab inh: 120

Results for NC(=O)c1ccc(NC(=O)COC(=O)C2(c3ccccc3F)CCCC2)cc1 ?
M18AAP inhibitor: -1; PAFAH2 FP inh: 2; PAFAH1B2 FP inh: 27*; pPAFAH inh: -1; PAFAH1B3 FP inh: 8; DSG3 Ab inh: 94

Results for O=C(c1ccc(=O)oc1)N1CCCc2ccccc21 ?
M18AAP inhibitor: 13; PAFAH2 FP inh: 40*; PAFAH1B2 FP inh: 12; pPAFAH inh: 25*; PAFAH1B3 FP inh: 10; DSG3 Ab inh: 105

Results for O=C(O)c1[nH]c2ccc(Cl)cc2c1CCN1C(=O)c2ccccc2C1=O ?
M18AAP inhibitor: 1; PAFAH2 FP inh: -1; PAFAH1B2 FP inh: 84*; pPAFAH inh: -1; PAFAH1B3 FP inh: -3; DSG3 Ab inh: 98

What do the screens show for `CCOC(=O)Cc1cc(=O)n2[nH]cc(-c3cccc(Br)c3)c2n1`?
M18AAP inhibitor: -1; PAFAH2 FP inh: 31*; PAFAH1B2 FP inh: 13; pPAFAH inh: 31*; PAFAH1B3 FP inh: 8; DSG3 Ab inh: 106

How did COc1ccccc1CNC(=O)c1cccc(S(=O)(=O)N(C)c2ccccc2)c1 do in these assays?
PAFAH2 FP inh: 6; PAFAH1B2 FP inh: 1; pPAFAH inh: -3; PAFAH1B3 FP inh: 2; DSG3 Ab inh: 103

What do the screens show for `O=[N+]([O-])c1cc2no[n+]([O-])c2cc1N1CCCCC1`?
PAFAH2 FP inh: 74*; PAFAH1B2 FP inh: 70*; PAFAH1B3 FP inh: 86*; DSG3 Ab inh: 75

Results for COc1ccc([C@H]2CN(c3ccc(OC)cc3)C(=O)[C@@H]2CC(=O)Nc2ccc(Br)cc2)cc1 ?
DSG3 Ab inh: 104

How did CCn1cc(/C=C(\NC(=O)c2ccccc2OC)C(=O)N2CCOCC2)c2ccccc21 do in these assays?
DSG3 Ab inh: 96

Results for Cc1cnc(C(=O)OCC(=O)NC2CCCC(C)C2C)cn1 (stereo unspecified) ?
M18AAP inhibitor: 0; PAFAH2 FP inh: 0; PAFAH1B2 FP inh: 5; pPAFAH inh: 4; PAFAH1B3 FP inh: 5; DSG3 Ab inh: 105

What do the screens show for `O=C(CN(Cc1ccco1)Cc1cccs1)N1CCN(S(=O)(=O)c2cccc(F)c2)CC1`?
PAFAH2 FP inh: 0; PAFAH1B2 FP inh: 26*; pPAFAH inh: 3; PAFAH1B3 FP inh: 4

What do the screens show for `O=C(O[C@@H]1Cc2c(O)cc(O)cc2O[C@@H]1c1cc(O)c(O)c(O)c1)c1cc(O)c(O)c(O)c1`?
M18AAP inhibitor: 64*

How did CC1CCCC(C)N1C(=O)COC(=O)/C=C/c1ccco1 (stereo unspecified) do in these assays?
PAFAH2 FP inh: 5; PAFAH1B2 FP inh: 1; pPAFAH inh: -7; PAFAH1B3 FP inh: 1; DSG3 Ab inh: 104

What do the screens show for `O=c1c2ccccc2sn1-c1cccc(Cl)c1`?
DSG3 Ab inh: 40*

How did COc1cccc(/C=C2/SC(=O)N(C)C2=O)c1OCc1ccc(C(=O)O)cc1 do in these assays?
M18AAP inhibitor: 29*; PAFAH2 FP inh: -3; PAFAH1B2 FP inh: 1; pPAFAH inh: 3; PAFAH1B3 FP inh: 9; DSG3 Ab inh: 99

What do the screens show for `Cc1cc(-c2ccccc2C(=O)O)on1`?
M18AAP inhibitor: 3; PAFAH2 FP inh: -7; PAFAH1B2 FP inh: -3; pPAFAH inh: 0; PAFAH1B3 FP inh: -1; DSG3 Ab inh: 111

What do the screens show for `Cc1ccc(COc2ccccc2C(=S)N2CCCC2)cc1`?
M18AAP inhibitor: 28*; PAFAH2 FP inh: 4; PAFAH1B2 FP inh: 5; pPAFAH inh: 8; PAFAH1B3 FP inh: 4; DSG3 Ab inh: 100

How did CC(C)(C)NC(=O)NC(=O)COC(=O)CCC1CCCC1 do in these assays?
M18AAP inhibitor: -14; PAFAH2 FP inh: 16; PAFAH1B2 FP inh: 6; pPAFAH inh: 31*; PAFAH1B3 FP inh: -1; DSG3 Ab inh: 86
